Source: PubChem BioAssay
D3 antag = blocks the human D3 dopamine receptor; max response, negative = inhibition, %; 2.5% of 360,000 active; D3R cells, DiscoveRx beta-arrestin luminescence, antagonist mode; hits give low values; in the data active = max response below about -50%; inconclusive = no clear call, values can overlap the other calls; note: % is set by controls: 0 for no effect and ±100 for the full control effect
Target sequence (P35462 whole entry, looked up): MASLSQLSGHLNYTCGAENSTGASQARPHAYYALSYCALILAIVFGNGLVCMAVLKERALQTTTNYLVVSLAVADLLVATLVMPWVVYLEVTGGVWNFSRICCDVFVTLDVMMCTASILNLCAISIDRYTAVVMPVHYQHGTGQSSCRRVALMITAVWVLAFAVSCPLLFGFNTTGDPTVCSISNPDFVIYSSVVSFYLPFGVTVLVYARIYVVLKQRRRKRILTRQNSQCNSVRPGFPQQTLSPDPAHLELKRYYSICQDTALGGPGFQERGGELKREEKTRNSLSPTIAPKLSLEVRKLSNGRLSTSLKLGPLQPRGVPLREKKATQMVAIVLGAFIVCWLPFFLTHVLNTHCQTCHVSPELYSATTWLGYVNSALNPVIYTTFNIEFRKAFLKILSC
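Cells plated overnight at 1500 cells/well, then exposed to library compounds with dopamine controls for 90 minutes at 37 degrees C. DiscoveRx reagent added for 30–60 minutes at room temperature; luminescence read, quantitative HTS format.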
TDP1 cell CPT = DT40-hTDP1 cell growth loss with CPT; chicken DT40 Tdp1-/-;hTDP1 cells + 20 nM CPT, ATP luminescence, 48 h; Potency, µM (doses to about 46.2 µM), for inactives: at the top dose activity change, negative = growth inhibition, hits mostly inhibitors; 12% of 420,000 active; AID 686979; note: potency is the fitted concentration of half-maximal effect; % is set by controls: 0 for no effect and ±100 for the full control effect; nearly all actives have a fitted effect of over 55% in size
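Chicken DT40 Tdp1-/- cells stably complemented with human TDP1 were seeded at 400 cells/well in medium containing 20 nM camptothecin, exposed to pin-transferred compounds, and grown at 37 °C for at least 48 hr. Viability was read as ATP luminescence.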
IL1B secr inh = blocks inflammasome-driven IL-1 beta release; AID 743279; 4.7% of 360,000 active; THP-1 LPS/ATP IL-1B secretion, AlphaLISA, 16 h; hits give low values; activity change, % at 57.5 µM; in the data active = activity change below about -50%; inconclusive = mostly about -30% to -49%; note: % is set by controls: 0 for no effect and ±100 for the full control effect
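Secreted IL-1B measured by AlphaLISA bead assay after 16 h compound exposure of THP-1 cells; compounds (final up to 57.5 uM) added 1 h before LPS (250 ng/mL) and ATP (1.25 mM) stimulation; lower signal means less secretion.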
ClpP mod = qHTS Assay for Activators of ClpP; purified B. subtilis ClpP, FRET peptide cleavage, 20 min; Potency, µM (doses to about 57.5 µM), without a hit: top-dose activity change, negative = active; AID 651965, 2013; 1.9% of 340,000 active; active = well fitted falling curve with a large enough effect; inconclusive = small, poorly fitted or top-dose-only effect; inactive = no such curve, though single readings can be large or run the other way; note: potency is the fitted concentration of half-maximal effect; the source files actives as falling curves though it sought activators and does not explain the sign; nearly all actives have a fitted effect of over 65% in size
Target sequence (P80244 whole entry, looked up): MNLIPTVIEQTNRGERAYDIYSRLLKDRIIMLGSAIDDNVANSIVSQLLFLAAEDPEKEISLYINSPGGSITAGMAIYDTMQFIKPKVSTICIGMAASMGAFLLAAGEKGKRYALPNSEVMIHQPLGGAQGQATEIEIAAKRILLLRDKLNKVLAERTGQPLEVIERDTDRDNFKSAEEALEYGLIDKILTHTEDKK
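Purified B. subtilis ClpP, 10 microg/mL final in Tris/HCl pH8 with KCl, BSA, glycerol and Tween-20, cleaved an Abz/nitrotyrosine-quenched decapeptide. Fluorescence (ex 320, em 430) was read at 0 and 20 min at room temperature. Delta was normalized to 5.8 microM ADEP and DMSO/no-enzyme controls.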
DRD3 agonist = D3 dopamine receptor (human) agonism | P35462 | D3R DiscoveRx beta-arrestin cells, luminescence, 90 min | max activation, % | 0.58% of 410,000 active; in the data active = max activation above about 30%; note: 0% is about no effect
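Agonist-mode cell screen: cells plated at 1500/well and incubated overnight at 37 °C, then exposed to library compounds for 90 min at 37 °C. Detection reagent was added for 30–60 min at room temperature, and luminescence was read.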
TDP1 cell noCPT = qHTS for Inhibitors of human tyrosyl-DNA phosphodiesterase 1 (TDP1): qHTS in cells in absence of CPT. Potency, µM (doses to about 46.2 µM), for inactives: top-dose activity change, negative = growth inhibition, hits mostly inhibitors. DT40 Tdp1-/- hTDP1 cells, no CPT, ATP luminescence, 48 h. 15% of 420,000 active. AID 686978, 2013; note: potency is the fitted concentration of half-maximal effect; % is set by controls: 0 for no effect and ±100 for the full control effect; nearly all actives have a fitted effect of over 55% in size
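Stably hTDP1-transfected Tdp1-null chicken DT40 cells were treated with library compounds minus camptothecin and grown for at least 48 hr at 37 °C, after which cellular ATP was quantified by luminescence.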
* = called active by the depositor; ? = inconclusive; . = no result shown. Rows were chosen to be rich in hits. Some 21% of all compounds tested hit in one or more screens of this group. Unless noted, calls come from the whole dose curve; as a rule, active = well fitted inhibition curve with a large enough effect; inconclusive = small, poorly fitted or top-dose-only effect; inactive = flat fitted curve, though single readings scatter.

SMILES | D3 antag | TDP1 cell CPT | IL1B secr inh | ClpP mod | DRD3 agonist | TDP1 cell noCPT
COC(=O)c1sc2ccccc2c1NC(=O)c1ccc(S(=O)(=O)N2CC(C)CC(C)C2)cc1 (configuration not stated) | 4 | 21µM* | 13 | 37% | 2 | 18µM*
COc1ccc(NC(=O)C(Cc2ccccc2)NS(=O)(=O)c2ccc(Br)s2)cc1OC (configuration not stated) | . | ? | . | 2% | -7 | ?
O=c1cc(O)nc(-c2ccc(Cl)cc2)s1 | 0 | -9% | 8 | . | 26 | -16%
Cn1c(-n2cccc2)c(-c2c(-c3ccccc3)[nH]c3c2c(=O)n(C)c(=O)n3C)c(=O)n(C)c1=O | . | -5% | . | -1% | 1 | -11%
COc1ccc(C(=O)Nc2cc(Cl)ccc2Cl)c(OC)n1 | -5 | -22% | 14 | -12% | 4 | -20%
CCn1cnc2cc(NCc3ccc(OC)cc3)ccc21 | 15 | -25% | 1 | ? | 1 | ?
COC(=O)/C(C#N)=C/c1c(-c2ccccc2)nc2n1CCS2 | -12 | -20% | 0 | . | 5 | ?
O=C1Nc2ccccc2SC1c1ccccc1 (configuration not stated) | -12 | -5% | -15 | 2% | 1 | -18%
Cc1nc(NC(=O)c2ccccc2)sc1-c1cc(C(=O)N2CCOCC2)nn1CCO | 5 | 12% | -29 | -4% | -5 | 14%
COc1ccc2c(c1)C(=O)N(c1ccccc1C)C(=O)C2(C)C | -1 | -17% | 7 | . | 0 | -26%
CC(C)C1N=C2c3ccccc3N=C(SCC(=O)NCCc3ccc(S(N)(=O)=O)cc3)N2C1=O (configuration not stated) | -2 | -10% | -1 | 32µM* | -5 | -15%
CCCCOC(=O)c1ccc(NS(=O)(=O)c2c(C)nc3scc(C)n3c2=O)cc1 | . | 13µM* | . | -5% | 36* | 23µM*
CC1=C(CC[C@@H](C)CO)OC2CC3C4CCC5CC(O)CCC5(C)C4CC(=O)C3(C)C12 (some centres not stated) | 92 | ? | -66* | -1% | 25 | ?
Cc1cc(C)nc(SCC(=O)Nc2ncc(Cc3cccc(Cl)c3Cl)s2)n1 | 11 | 23µM* | 8 | 0% | 1 | 18µM*
C=CCOc1c(OC)cc(/C=N/Nc2cccc(C(=O)O)c2)c(Br)c1Br | 4 | 16µM* | 0 | -7% | 4 | 16µM*
N#Cc1ccc(S(=O)(=O)N2CCC(Oc3cccc(C(F)(F)F)c3)CC2)cc1 | . | ? | . | -2% | -4 | ?
CCCN(C(=O)c1cc2c(=O)n(CC)c3ccccc3c2s1)c1ccccc1F | . | 8.2µM* | . | -3% | -4 | 6.5µM*
CC1(C(=O)NS(=O)(=O)C2CC2)CCN(C(=O)c2c(F)cccc2F)C1 (configuration not stated) | 11 | 2% | 19 | 1% | -2 | -1%
Cc1nc2c3c(sc2c(=O)[nH]1)NC(=O)CC3c1ccccc1Cl (configuration not stated) | 2 | -7% | 30 | -2% | 4 | ?
O=C1c2cccnc2C(=O)N1C1CCCCC1 | -25 | -5% | 6 | 0% | 2 | -8%
Cc1ccccc1NC(=O)C(NC1CCCCC1)C(C)C (configuration not stated) | 2 | 4% | -12 | -1% | -4 | 4%
CCCn1c(SCC(=O)N2c3ccccc3CC2C)nnc1-c1ccco1 (configuration not stated) | 13 | 21µM* | -14 | 1% | 0 | ?
CCOC(=O)c1[nH]c(C)c(C(=O)NCCC2=CCCCC2)c1C | 1 | -27% | -8 | -1% | 0 | ?
Cc1ccc(CC(C(=O)O)C(C)C(=O)Nc2ccc(F)cc2)cc1 (configuration not stated) | -11 | -4% | 16 | -1% | -10 | 4%
Cc1nc2c3ccccc3nc(NNC(=O)CCC(=O)N3CCN(c4cccc(C(F)(F)F)c4)CC3)n2n1 | . | 21µM* | . | -1% | -19 | 23µM*
SMILES | D3 antag | TDP1 cell CPT | IL1B secr inh | ClpP mod | DRD3 agonist | TDP1 cell noCPT
CCS(=O)(=O)CCSc1nc2ccccc2o1 | -11 | 0% | 4 | -2% | -2 | -3%
CCc1ccc(C(=O)NC(=S)NCc2cccnc2)cc1 | 3 | ? | ? | -1% | -5 | -17%
COc1ccc(NC(=O)c2c(NCc3cccs3)sc3c2CCC(C)C3)c(OC)c1 (configuration not stated) | . | ? | . | 0% | -2 | ?
COCCn1c(=NC(=O)/C=C/c2cccs2)sc2cc(NC(C)=O)ccc21 | ? | ? | 0 | 1% | -4 | 23µM*
CCOC(=O)c1c(C)n(-c2ccc(C)cc2)c2ccc(OCC(O)CNCC3CCCO3)cc12 (configuration not stated) | 7 | 16µM* | -54* | -7% | -9 | 18µM*
CN(C(=O)COc1ncnc2sccc12)c1ccccc1 | 5 | -9% | -11 | 1% | 6 | 2%
CN(Cc1ccccc1)c1ccc(-c2nc(-c3ccncc3)no2)cc1[N+](=O)[O-] | . | 21µM* | . | -1% | 57* | 18µM*
CCOC(=O)c1c(NC(=O)COc2ccccc2C#N)sc2c1CC(C)(C)NC2(C)C | 76 | 5.2µM* | 2 | 30% | 21 | 5.8µM*
COc1ccccc1CCC(=O)Nc1ncc(C)s1 | -11 | 10µM* | 0 | -1% | 2 | ?
Cc1c(C(=O)NCc2cccc(C(F)(F)F)c2)sc(=O)n1Cc1ccccc1F | -17 | ? | -3 | 0% | -1 | 26µM*
C/C(=N\Nc1nnc2c3ccccc3n(C)c2n1)c1ccc(C)o1 | 10 | -18% | -65* | -29% | 3 | ?
COc1ccc(C(=O)N2CCCCC2c2cc(C(=O)Nc3cccc(C#N)c3)no2)cc1 (configuration not stated) | -7 | 23µM* | -12 | -2% | 6 | ?
COc1ccc(NC(=O)C(c2ccccc2)N2CCN(c3ccccn3)CC2)cc1Cl (configuration not stated) | -23 | 23µM* | -17 | . | -10 | ?
Cc1cccc(N(C)S(=O)(=O)c2c(C)[nH]c(C)c2C(=O)N2CCCC2)c1 | -3 | ? | 1 | 0% | -16 | ?
